Results as given in PubChem BioAssay.
For some of these results: Potency and affinity values are given separately. The list shows a part of the results. Activity calls are given as the source filed them.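 The calls were made as follows, unless noted: active = GFP response above 150% of the DMSO level; inconclusive = fewer than 70 events counted for a yeast strain; inactive = the rest.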

Experiments:
[1] = molecular target: Cell division control protein 42 homolog (Homo sapiens) (UniProt P60953); assay: inhibition of fluorescent GTP binding to constitutively active Cdc42 – biochemical, multiplex bead flow cytometry, Bodipy-FL-GTP, dose response (AID 1333;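 active = fitted half-maximal concentration within the tested dose range, moderate curve steepness, a statistically real signal drop, and little compound fluorescence or tag-binding interference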)
Chain of Cell division control protein 42 homolog (Homo sapiens) (P60953 whole entry, looked up): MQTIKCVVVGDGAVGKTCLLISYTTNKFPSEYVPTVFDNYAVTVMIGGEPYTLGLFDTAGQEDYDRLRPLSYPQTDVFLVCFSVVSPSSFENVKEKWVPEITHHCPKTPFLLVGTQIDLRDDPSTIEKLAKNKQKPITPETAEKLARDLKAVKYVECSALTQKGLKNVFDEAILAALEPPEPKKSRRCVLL

[2] = molecular target: Cell division control protein 42 homolog (Homo sapiens) (UniProt P60953); assay: inhibition of fluorescent GTP binding to wildtype Cdc42 – biochemical, multiplex bead flow cytometry, Bodipy-FL-GTP, dose response (AID 1334;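 active = fitted half-maximal concentration within the tested range, moderate curve steepness, significant signal drop, and little compound fluorescence or bead-linkage interference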); conditions: bead-based flow cytometry, Bodipy-FL-GTP binding to GST-Cdc42; at 100 µM (top of the series) unless noted
[3] = molecular target: GTPase HRas (Homo sapiens) (UniProt P01112); assay: Ras wt fluorescent GTP loading blockade – biochemical, wildtype, multiplex bead flow cytometry, dose response (AID 1335;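 active = fitted half-maximal concentration within 10 nM to 100 µM, steepness 0.5 to 2, significant signal drop, low assay interference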); conditions: bead-based flow cytometry, Bodipy-GTP binding to GST-Ras; at 100 µM (top of the series) unless noted
Chain of GTPase HRas (Homo sapiens) (P01112 whole entry, looked up): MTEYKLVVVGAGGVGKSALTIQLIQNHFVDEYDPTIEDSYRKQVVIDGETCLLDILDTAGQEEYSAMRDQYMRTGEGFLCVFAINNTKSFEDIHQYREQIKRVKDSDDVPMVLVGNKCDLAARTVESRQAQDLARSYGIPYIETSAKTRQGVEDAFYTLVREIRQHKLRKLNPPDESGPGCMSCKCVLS

[4] = system: Ras-related protein Rab-7a (dog), GTP binding; assay: blockers of fluorescent GTP binding to Rab7 – biochemical, wildtype, multiplex bead flow cytometry, dose response (AID 1336; call rule not given here)
[5] = molecular target: Ras-related C3 botulinum toxin substrate 1 (Homo sapiens) (UniProt P63000); assay: inhibition of wildtype Rac1 nucleotide loading – biochemical, multiplex bead flow cytometry, dose response (AID 1340;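 active = dose curve with midpoint inside tested range, moderate steepness, plateau gap beyond fit error, low compound glow and bead-link interference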); conditions: GST-Rac1 beads, Bodipy-FL-GTP binding; at 100 µM (top of the series) unless noted
[6] = molecular target: GTPase HRas (Homo sapiens) (UniProt P01112); assay: blockade of GTP loading onto mutant Ras – biochemical, activated mutant, multiplex bead flow cytometry, dose response (AID 1341;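 active = dose-response curve with midpoint inside the tested range, moderate steepness, significant amplitude and little compound fluorescence or bead-attachment interference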;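 also: GST-tagged constitutively activated Ras mutant immobilized on beads and multiplexed with other GTPases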)
[7] = hit retest on RPL19A-GFP reporter strain – cell-based, S. cerevisiae, flow cytometry, cherry picks, mother/daughter gates, confirmation (AID 2270;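 active = GFP response below 50% of the DMSO control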); conditions: 3 h, at 10 µM, stronger effect = lower value, 100 = same GFP as DMSO wells
[8] = yeast TOR pathway reporter LAP4-GFP change – cell-based, cherry picks, flow cytometry, mother/daughter gates, confirmation (AID 2271;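 active = GFP response above 150% of the DMSO control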;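 also: ratio of sample to DMSO plate mean so 100% equals DMSO level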); conditions: S. cerevisiae LAP4-GFP strain, 3 h, at 10 µM, stronger effect = higher value, 100 means same as DMSO control
[9] = TOR pathway reporter MEP2-GFP, retest of hits – S. cerevisiae, flow cytometry GFP, cherry picks, confirmation (AID 2272;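 active = GFP response above 150% of the DMSO control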;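 also: ratio of well signal to plate DMSO mean so 100% equals DMSO level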); conditions: S. cerevisiae MEP2-GFP strain, 3 h, at 10 µM, stronger effect = higher value
[10] = yeast AGP1-GFP fluorescence change, single-dose – cell-based, flow cytometry, S. cerevisiae, cherry picks, confirmation (AID 2273);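 also: median GFP channel fluorescence over the whole cell population gate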; conditions: S. cerevisiae AGP1-GFP strain, 3 h, at 10 µM
[11] = TOR pathway CIT2 reporter hit retest – S. cerevisiae, GFP fusion, cherry picks, mother/daughter gates, confirmation (AID 2274); conditions: S. cerevisiae CIT2-GFP strain, flow cytometry, 3 h, at 10 µM, stronger effect = higher value
[12] = green-channel fluorescence artefact in S. cerevisiae – s288c strain, artefact control for yeast TOR pathway GFP screen, dose response (AID 2757;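 active = fluorescence span over the dose series, or activity score, above about 33, limit read from the data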;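 also: thousands of bead-calibrated equivalent soluble fluorophore molecules from median cell fluorescence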); conditions: 520 nm autofluorescence, flow cytometry, 3 h, at 33 µM, stronger effect = higher value, zero means same as solvent-only cells
[13] = measured here: daughter cell gate
[14] = measured here: mother cell gate
[15] = measured here: daughter cell gate response
[16] = measured here: mother cell gate response

SMILES | outcome [1] | fluorescence, percent of control (lower = inhibition) [2] [%] | GTP binding, percent of control [3] [%] | outcome [4] | GTP binding signal, raw median fluorescence (lower = inhibition) (MCF (arbitrary fluorescence units)) [5] | outcome [6] | GFP response vs DMSO [7] | GFP response vs DMSO [7, 13] [%] | GFP response vs DMSO [7, 14] [%] | GFP response relative to DMSO [8] | GFP response relative to DMSO [8, 15] [%] | GFP response relative to DMSO [8, 16] [%] | GFP response vs DMSO [9] | GFP response, % of DMSO [10] | GFP response, % of DMSO [11] | GFP response, % of DMSO [11, 13] [%] | GFP response, % of DMSO [11, 14] [%] | fluorescence change (kMESF span) [12]
O=C(/C=C/c1ccc(Cl)c([N+](=O)[O-])c1)c1cccnc1 | inactive | 30.5 | 73.5 | inactive | 206 | inactive | 91.5% (inactive) | 89.7 | 84.1 | 207% (active) | 192 | 215 | 105% (inactive) | 107% (inactive) | 86% (inactive) | 102 | 72.8 | 1.02 (inactive)
COc1cc(/C=N/Nc2nnc3c(n2)[nH]c2ccccc23)ccc1O | inactive | 33.9 | 79.1 | inactive |  | inactive |  |  |  |  |  |  |  |  |  |  |  | 
CC(C)(C)c1ccc(C(=O)CC(Sc2ccc(Cl)cc2)C(=O)O)cc1 (stereo not given) | inactive | 30.3 | 79.2 | inactive | 285 | inactive | 100% (inactive) | 97.1 | 100 | 120% (inactive) | 112 | 125 | 101% (inactive) | 98.4% (inactive) | 79.7% (inactive) | 79.4 | 77.8 | 
